GCN5L2 inh – inhibitors of human GCN5L2 histone acetyltransferase; GCN5L2 HAT assay, ThioGlo1 CoA-SH fluorescence; actives 0.21% (n = 390,000); Potency, µM (highest dose often 58.9 µM), without a hit: top-dose activity change, negative = inhibition, actives largely listed as inhibitors; note: potency is the fitted concentration of half-maximal effect
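Enzyme at 20nM final was mixed with library compounds for 15 min at room temperature. Peptide H3(1-25) at 75uM, acetyl-CoA at 70uM and ThioGlo1 at 50uM were then added. Plates were read immediately and after 20 min (Ex340nm/Em540nm).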
VDR inh – inhibitors of human vitamin D receptor; Potency, µM, for inactives: max response, negative = inhibition, hits mostly inhibitors; AID 504847; VDR-SRC2-3 peptide fluorescence polarization, 2 h; actives 0.93% (n = 400,000); P11473; note: potency is the fitted concentration of half-maximal effect
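After 23 nl compound addition and a short centrifugation, plates sat for 2 hours at ambient temperature; polarization of fluorescence then indicated loss of VDR binding to peptide SRC2-3.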
PI4K2A inh – blocks human PI4K2A kinase activity | activity change, negative = inhibition, % at 76.9 µM | purified PI4K2A, ADP-Glo luminescence, 1 h; hits give low values | actives 0.13% (n = 420,000) | AID 1346378; in the data active = activity change below about -50%; inconclusive = mostly about -30% to -49%;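 note: -100% = wells without enzyme as full effect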
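ADP-Glo luminescence measured ADP generated by PI4K2A enzyme (4 ug/mL before mixing) with 1.2 mM PI substrate (pre-mix) and 300 microM ATP (pre-mix). Tris pH7.5 buffer with MgCl2, Triton X-100; 1 h reaction at ambient temperature.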
GLS inh – inhibitors of human glutaminase (GLS); O94925; GLS enzymatic activity, qHTS titration; Potency, µM (top dose mostly 45.5 µM), for inactives: at the top dose activity change, negative = inhibition, actives largely listed as inhibitors; actives 0.21% (n = 410,000); AID 624170; note: potency is the fitted concentration of half-maximal effect
Target sequence (O94925 whole entry, looked up): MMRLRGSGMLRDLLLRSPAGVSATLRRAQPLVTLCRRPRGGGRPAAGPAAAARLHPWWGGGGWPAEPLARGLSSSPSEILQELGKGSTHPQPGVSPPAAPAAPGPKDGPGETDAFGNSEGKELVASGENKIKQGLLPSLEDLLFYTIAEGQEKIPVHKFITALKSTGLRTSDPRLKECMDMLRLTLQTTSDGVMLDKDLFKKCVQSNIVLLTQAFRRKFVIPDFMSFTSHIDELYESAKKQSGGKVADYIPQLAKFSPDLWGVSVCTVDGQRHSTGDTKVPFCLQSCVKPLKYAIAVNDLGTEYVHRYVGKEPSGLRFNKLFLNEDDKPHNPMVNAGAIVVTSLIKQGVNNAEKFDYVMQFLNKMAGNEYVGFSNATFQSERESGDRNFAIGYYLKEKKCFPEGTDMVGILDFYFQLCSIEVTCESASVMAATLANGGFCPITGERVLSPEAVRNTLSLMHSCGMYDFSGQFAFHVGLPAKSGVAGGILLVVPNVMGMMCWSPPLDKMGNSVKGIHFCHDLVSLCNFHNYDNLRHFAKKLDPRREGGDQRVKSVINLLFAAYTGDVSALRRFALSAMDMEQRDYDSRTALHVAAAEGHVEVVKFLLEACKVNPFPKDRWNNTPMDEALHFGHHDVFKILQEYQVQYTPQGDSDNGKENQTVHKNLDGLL
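Compounds were pin-transferred onto hKGA, after which L-glutamine (1 mM solution) and a detection mix of glutamate oxidase, HRP and Amplex Red were added. Initial and 30 min RT fluorescence reads were collected.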
PLK1 PBD inh – PLK1 (human) polo-box domain binding inhibition. P53350. Plk1 PBD binding of FITC phosphopeptide, fluorescence polarization. Potency, µM, inactives show max response, negative = inhibition, usual class: inhibitors. actives 2.8% (n = 360,000); note: potency is the fitted concentration of half-maximal effect; series mostly up to about 57 µM; nearly all actives have a fitted effect of over 65% in size
* = called active by the depositor; ? = inconclusive; . = not tested or not shown; ! = a repeat was not active; [ ] = dose if it differs, or a comment. Compounds with a hit are over-represented: about 3.1% of the library has one in this group of screens. Unless noted, calls come from the whole dose curve; as a rule, active = well fitted curve in the direction sought with a large enough effect; inconclusive = small, poorly fitted or top-dose-only effect, or another doubt; inactive = no such curve, though single readings can be large; an effect the other way counts as inactive or inconclusive. Unless noted, % is set by controls: 0 for no effect and ±100 for the full control effect.

SMILES	GCN5L2 inh	VDR inh	PI4K2A inh	GLS inh	PLK1 PBD inh
CC[C@@H]1CN2CCc3cc(OC)c(OC)cc3[C@H]2C[C@@H]1C[C@H]1NCCc2cc(OC)c(OC)cc21	-3.2%[21.4 µM]	-0.7%	.	.	.
CCCCCN1C(=O)c2ccccc2[C@@]2(C(=O)OCC)Cc3cc(Cl)ccc3[C@@H]12	.	.	-0.3	-2.4%	?
COc1ccc(S(=O)(=O)N2CCOCC2)cc1NC(=O)COC(=O)Cc1ccccc1	-3.6%	13.3%	-2.5	1.5%	-11.3%
CC(C)c1ccc(C(c2c(O)c3ccccc3oc2=O)c2c(O)c3ccccc3oc2=O)cc1	.	.	-0.9	?	21.2µM*
CCOC(=O)c1ccc(-n2c(N)c(C(=O)NCC3CCCO3)sc2=S)cc1 (centres undefined)	-6.7%	?	-1.4	-17.0%	11.9µM*
O=C1NC(=O)N(c2cccc(F)c2)C(=O)/C1=C/c1ccc(N2CCOCC2)cc1	?	-26.6%	-1.6	-10.3%	11.9µM*
CCOC(=O)[C@]12Cc3ccccc3[C@H]1N(Cc1ccccc1)C(=O)c1cc(F)c(F)cc12	.	.	-1.0	?	?
OCCOc1ccccc1	-17.6%	-19.3%	-1.0	-0.1%	-1.3%
CC1CC2OC2/C=C\C=C/C(=O)Cc2c(Cl)c(O)cc(O)c2C(=O)O1 (centres undefined)	-3.3%	44.7µM*	.	.	.
CCOC(=O)c1c(/N=C/c2c(O)n(-c3ccccc3F)c(=S)[nH]c2=O)sc2c1CCCC2	-17.4%	?	5.9	28.8%	23.8µM*
Clc1c(Cl)c(Cl)c(Cl)c(Cl)c1Cl	-17.0%	1.5%	.	.	.
CCON=O	-0.8%	0.1%	.	5.1%	.
Cc1noc(C)c1C(=O)N1CCC[C@@]2(CCN(CC(C)C)C2)C1	-2.0%	7.0%	.	.	.
C=CCN1C(=O)/C(=C/c2ccc3c(c2)CCCN3CCC)C(=O)NC1=S	-18.5%	?	-3.7	1.5%	-72.5%
CN1[C@H]2CC(=O)C[C@@H]1[C@@H](O)C2	-4.9%[21.4 µM]	0.1%	.	.	.
CCN(CC)C(=O)N[C@@H]1C=C2c3cccc4[nH]cc(c34)C[C@H]2N(C)C1	?	39.8µM*	.	6.1%	.
C=CCN1C(=O)NC(=O)/C(=C/c2ccc(OC)c(COc3ccc(NC(C)=O)cc3)c2)C1=O	-0.2%	79.4µM*	?	-1.7%	10.6µM*
Cc1ccc(-n2sc3ccccc3c2=O)cc1	7.08µM*	3.16µM*	-8.1	?	0.947µM*
NCCNC[C@@H](N)CCCN=C(N)N[N+](=O)[O-]	-8.2%	-1.1%	.	.	.
COc1cc2c(cc1/C=C/[N+](=O)[O-])OCO2	-8.9%	25.1µM*	17.8	1.7%	?
O[N+]1=CC=CCC1=S.On1ccccc1=S.[Zn]	10.2%	44.7µM*	.	.	.
CCCN1CCc2cccc3c2[C@H]1Cc1ccc(O)c(O)c1-3	-12.6%	7.94µM*!	-2.7	?	-10.9%
CCOC(=O)[C@]12Cc3c(cc(OC)c(OC)c3OC)[C@H]1N(C1CCCCC1)C(=O)c1ccccc12	.	.	5.0	0.5%	9.47µM*
O=C1NC(=O)C(=Cc2ccc3c(c2)OCO3)C(=O)N1	-6.3%	.	.	.	.
Cc1ccc(/C=C2/C(=O)NC(=O)N(CCc3ccc(F)cc3)C2=O)s1	-10.8%	?	-11.5	2.3%	0.947µM*
SMILES	GCN5L2 inh	VDR inh	PI4K2A inh	GLS inh	PLK1 PBD inh
O=C(O)CC1OCC=C2CN3CCC45C6=CC(=O)C(=O)C([N+](=O)[O-])=C6NC4C1C2CC35 (centres undefined)	-15.0%	79.4µM*	-60.9*	-13.9%	?
O=C1C=CC2C3C(=O)N(c4ccccc4)C(=O)C3C1N2Cc1ccccc1 (centres undefined)	.	?	12.0	-4.2%	?
CCOP(=S)(OCC)Oc1ncn(-c2ccccc2)n1	-42.7%	14.1µM*	.	.	.
O=C(Cn1cc(C=C2C(=O)NC(=O)NC2=O)c2ccccc21)NCC1CCCO1 (centres undefined)	-8.1%	-6.8%	-5.5	0.0%	?
O=C(Nc1ccc(Cl)c(Cl)c1)c1ccco1	-5.9%	1.7%	-0.7	-0.9%	-4.0%
CC(=O)c1c(C)n(CC2CCCO2)c2ccc(O)cc12 (centres undefined)	-5.7%	-3.1%	0.6	?	2.3%
CC(OC(=O)COc1ccc(Nc2ccccc2)cc1)C(=O)N(C)c1ccccc1 (centres undefined)	-6.3%	-8.0%	-0.5	?	-18.7%
CC[C@H](C)/C=C(C)/C=C/C1=CC2=C(Cl)C(=O)[C@@](C)(OC(C)=O)C(=O)C2=CO1	.	39.8µM*	?	-0.5%	1.06µM*
O=c1oc2ccccc2c(O)c1C(c1ccc([N+](=O)[O-])cc1)c1c(O)c2ccccc2oc1=O	22.4µM*	?	-4.8	?	?
CCOc1cc(C=C2C(=O)NC(=O)NC2=O)ccc1OS(=O)(=O)c1ccccc1	-13.2%	79.4µM*	?	1.3%	3.36µM*
Cn1cc(C(=O)Cc2ccccc2)c2ccccc21	29.6%	?	0.4	-0.5%	26.7µM*
c1cc(CN2CCCC3(CCNCC3)C2)ccn1	-16.5%	?	.	.	.
O=[N+]([O-])/C=C/c1ccc2c(c1)OCO2	-29.9%	7.08µM*	-1.6	.	.
CCCCC/C=C\C/C=C\C/C=C\C/C=C\CCCC(=O)OCCN	-9.0%	?	.	.	.
CCC(C=C[C@@H]1OC(=O)C=C[C@H]1C)=C[C@H](C)CC=CC(C)=C[C@@H](C)C(=O)[C@@H](C)[C@H](O)[C@@H](C)CC(C)=CC(=O)O	-18.1%[2.33 µM]	1.58µM*	.	.	.
CCOc1ccc2cc(C#N)c(=O)oc2c1	-16.8%	3.4%	.	.	.
COc1ccc(Cc2c(O)[nH]c(=S)[nH]c2=O)cc1	6.31µM*	-14.2%	0.0	?	26.7µM*
CCOC(=O)[C@]12Cc3ccc(C)cc3[C@H]1N(C1CCCCC1)C(=O)c1cc(OC)ccc12	.	.	9.9	115.7%	4.23µM*
S=C(SSC(=S)N1CCCCC1)N1CCCCC1	.	.	0.8	12.6%	.
CCOC(=O)[C@]12Cc3cc(C)ccc3[C@H]1N(CCC(=O)OC)C(=O)c1ccccc12	.	.	6.3	12.8%	8.44µM*
O=C(Oc1ccc(Cl)cc1)N1CCOCC1	0.8%	79.4µM*	-1.2	?	10.6µM*
CC(=O)CC(c1ccc(O)cc1)c1c(O)c2ccccc2oc1=O (centres undefined)	35.4%	-5.3%	.	.	.
Cc1cc(N2CCNCC2)nc2ccccc12	1.4%	-12.1%	3.0	-15.6%	26.7µM*
CC(=O)O[C@H]1[C@H]2[C@@H](OC(=O)Cc3ccccc3)[C@@H](C)C[C@]2(OC(C)=O)C(=O)/C(C)=C/[C@@H]2[C@H](CC[C@@]13CO3)C2(C)C	6.1%	6.1%	.	.	.
